# Records with an inconclusive call do not appear. Entries that show only a call come without a potency. Calls of active or inactive are those of the source. Calls come from the whole dose curve; as a rule, active = well fitted cell-killing curve with a large enough effect; inconclusive = small, poorly fitted or top-dose-only effect, or effect the other way; inactive = no such curve, though single readings can be large or run the other way.
# Assay: Viability qHTS for spleen associated tyrosine kinase inhibitor (SYKi) naive MV4-11 cells (AID 1963823); note: nearly all actives have a fitted effect of over 40% in size
# Settings: MV4-11 AML viability, CellTiter-Glo luminescence, 72 h; series mostly up to 45 µM
# In short: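 Luminescence from CellTiter-Glo, developed 10 min at room temperature, gave viability of MV4-11 cells never exposed to SYK inhibitor. Cells (500/well) had been incubated with compounds for 72 hr under standard culture conditions.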
# Potency is the fitted concentration of half-maximal effect.
Compound,Potency,viability (% of control)
c1ccc2c(Nc3nnc(-c4ccncc4)s3)cccc2c1,inactive,
O=C1c2ccccc2C(=O)c2c1ccc(O)c2O,9.44 µM (active),
CCOc1cc(CC(=O)NC(CC(C)C)c2ccccc2N2CCCCC2)ccc1C(=O)O (stereo unspecified),inactive,
COc1ccc(CCC(=O)c2c(O)cc(O)cc2O[C@@H]2O[C@H](CO)[C@@H](O)[C@H](O)[C@H]2O)cc1,7.96 µM (active),
Cc1cn2cc(CC(=O)N3CCC4(CC3)CN(Cc3ccc(-n5nccn5)cc3Cl)C4)nc2s1,16.4 µM (active),
CCN(CC)CCCS(=O)(=O)N[C@H](CCc1ccccc1)c1nc(Cc2ccc(Br)cc2)no1,20.6 µM (active),
NS(=O)(=O)c1ccc(N2CCN(CC[C@@H]3OCCc4ccccc43)CC2)cc1,11.6 µM (active),
CC1=C2C3OC(=O)C(C)C3(O)CCC2(C)CCC1=O (stereo unspecified),inactive,
CC(C)C(NC(=O)c1ccc2ccccc2n1)C(=O)NC(CC(=O)O)C(=O)COc1c(F)cccc1F (stereo unspecified),inactive,
CC[C@@H](C)[C@H]1C(=O)O[C@H](C(C)C)C(=O)N(C)[C@@H](C(C)C)C(=O)O[C@H](C(C)C)C(=O)N(C)[C@@H](C(C)C)C(=O)O[C@H](CC(C)C)C(=O)N1C,1.53 µM (active),
C=C1CC2C3(C)C(O)CC(=O)C(C)(C)C3C(OC(C)=O)C(OC(C)=O)C2(C)C2C(=O)OC(C)(C(=O)OC)C(=O)C12C (stereo unspecified),inactive,
COc1cc(O)c2c(c1)C1=CC(O)C(O)CC1(C)OC2=O (stereo unspecified),inactive,
COc1cc(C)c(C(=O)O[C@H]2[C@@H](O)[C@H](n3ccc(=O)[nH]c3=O)O[C@@H]2CO)c(OC)c1,inactive,
CC1(C)CC[C@]2(C(=O)O[C@@H]3O[C@H](CO)[C@@H](O)[C@H](O)[C@H]3O)CC[C@]3(C)C(=CCC4[C@@]5(C)CC[C@H](O[C@@H]6O[C@H](C(=O)O)[C@@H](O)[C@H](O)[C@H]6OC6OC(CO)C(O)C(O)C6O)C(C)(C)C5CC[C@]43C)[C@@H]2C1 (stereo partly specified),,89.4% [at 9.25 µM] (inactive)
CC(=O)N[C@H]1[C@H](O[C@H]2CC[C@@]3(C)C(CC[C@]4(C)C3CC=C3C5CC(C)(C)CC[C@]5(C(=O)O)C(O)C[C@]34C)C2(C)C)O[C@H](CO[C@@H]2O[C@H](C)[C@H](O)[C@H](O)[C@H]2O[C@@H]2OC[C@@H](O)[C@H](O)[C@H]2O)[C@@H](O)[C@@H]1O (stereo partly specified),3.48 µM (active),
O=C(/C=C/c1ccccc1)OC[C@]12O[C@H]1[C@@H](O)[C@@H]1C=CO[C@@H](O[C@@H]3O[C@H](CO)[C@@H](O)[C@H](O)[C@H]3O)[C@@H]12,inactive,
CC1(C)CC[C@@]2(C(=O)O[C@@H]3O[C@H](CO)[C@@H](O)[C@H](O)[C@H]3O)C(C1)C1=CCC3[C@@]4(C)CC[C@@H](O[C@@H]5O[C@H](C(=O)O)[C@@H](O[C@@H]6OC[C@@H](O)[C@H](O)[C@H]6O)[C@H](O[C@@H]6OC[C@](O)(CO)[C@H]6O)[C@H]5O)C(C)(C)C4CC[C@@]3(C)[C@]1(C)C[C@H]2O (stereo partly specified),,11.6% [at 9.25 µM] (inactive)
CC(=O)OC1C(O)/C(C)=C\C2C(OC(=O)c3ccccc3)C(C)CC2(OC(C)=O)C(OC(C)=O)C(C)/C=C/C(C)(C)C1OC(C)=O (stereo unspecified),inactive,
COC(=O)[C@H](O)[C@H]1C(C)(C)[C@H](OC(C)=O)[C@@]2(O)C(=O)[C@]1(C)C1CC[C@]3(C)C(CC(=O)O[C@H]3c3ccoc3)[C@]13O[C@@H]32 (stereo partly specified),inactive,
O=S(=O)(c1ccc(S(=O)(=O)n2cnc3ccccc32)cc1)N1CCCCCC1,inactive,
O=C(O[C@@H]1O[C@H](CO)[C@@H](O)[C@H](O)[C@H]1O)c1ccccc1,inactive,
CC1CCC2(O1)C(C)(C)CC(O[C@@H]1O[C@H](CO[C@@H]3OC[C@](O)(CO)[C@H]3O)[C@@H](O)[C@H](O)[C@H]1O)CC2(C)O (stereo partly specified),inactive,
CC(=O)OC1C(O)CC2(C)C(CCC3(C)C2CC=C2C4C5(CCC(CO[C@@H]6O[C@H](CO)[C@@H](O)[C@H](O)[C@H]6O)(OC5=O)C4(C)O)C(O)CC23C)C1(C)C (stereo partly specified),inactive,
CC(C)C1NC(=O)C(CC2(O)c3ccccc3N3C(=O)C(Cc4ccccc4)NC32)NC1=O (stereo unspecified),inactive,
S=c1ssc2c1CCC2,inactive,
C[C@@H]1O[C@@H](O[C@H]2[C@H](O)[C@@H](O)[C@H](OC[C@H]3O[C@@H](OC(=O)[C@]45CCC(C)(C)C[C@H]4C4=CCC6[C@@]7(C)CC[C@H](O[C@@H]8OC[C@H](O)[C@H](O[C@@H]9O[C@H](CO)[C@@H](O)[C@H](O)[C@H]9O)[C@H]8O)[C@@](C)(CO)C7CC[C@@]6(C)[C@]4(C)CC5)[C@H](O)[C@@H](O)[C@@H]3O)O[C@@H]2CO)[C@H](O)[C@H](O)[C@H]1O (stereo partly specified),,98% [at 9.25 µM] (inactive)

# Reference: PubChem BioAssay (NCATS)
